Test results reported in PubChem BioAssay (NCATS).
Results filed as inconclusive are left out. A number with no mark means an inactive call. Activity calls are given as the source filed them. The call rests on the fitted dose curve; in most records, active means well fitted inhibition curve with a large enough effect; inconclusive means small, poorly fitted or top-dose-only effect; inactive means flat fitted curve, though single readings scatter.

tested on: NIH3T3; experiment: Cytotoxic Profiling of Annotated Libraries Using Quantitative High-Throughput Screening (AID 1296008); conditions: Five cell lines viability, CellTiter-Glo ATP luminescence, 48-72 h; max response: active compounds read low; further: nearly all actives have a fitted effect of over 60% in size
Summary of the method: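 Cells exposed to compounds for 48 or 72 hr at 37 degrees Celsius. Viability read as ATP-coupled luminescence with CellTiter-Glo after 10 min at room temperature.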
On the % scale 0 is the no-effect control and ±100 the full control effect; potency means the concentration at half of the fitted maximal effect.

Row | SMILES | max response | outcome | Potency
1 | C=C(F)c1sc(CNCCCNc2cc(=O)c3ccccc3[nH]2)c(C)c1Br | -1.77% |  | 
2 | CC(=O)O[C@@H]1[C@H](O)[C@@H](O[C@@H]2O[C@@H](C)[C@H](O[C@@H]3OC[C@@H](O)[C@H](O[C@@H]4OC[C@@H](O)[C@H](O)[C@H]4O)[C@H]3O)[C@@H](O[C@@H]3O[C@H](CO)[C@@H](O)[C@H](O)[C@H]3O)[C@H]2O)[C@H](OC(=O)[C@]23CCC(C)(C)C[C@H]2C2=CCC4[C@@]5(C)CC[C@H](O[C@@H]6O[C@H](C(=O)O)[C@@H](O)[C@H](O[C@@H]7OC[C@@H](O)[C@H](O)[C@H]7O)[C@H]6O[C@@H]6O[C@H](CO)[C@H](O)[C@H](O)[C@H]6O)[C@@](C)(C=O)C5CC[C@@]4(C)[C@]2(C)CC3)O[C@@H]1C (some centres undefined) |  | inactive | 
3 | C[C@@H]1O[C@@H](O[C@@H]2CO[C@@H](O[C@H]3CC[C@@]4(C)C(CC[C@]5(C)C4CC=C4[C@@H]6CC(C)(C)CC[C@]6(C(=O)O[C@@H]6O[C@H](CO)[C@@H](O)[C@H](O)[C@H]6O)CC[C@]45C)[C@]3(C)CO)[C@H](O)[C@H]2O[C@@H]2O[C@H](CO)[C@@H](O)[C@H](O)[C@H]2O)[C@H](O)[C@H](O)[C@H]1O (some centres undefined) | 2.94% |  | 
4 | C=C(C)C1CCC(C)C12CC(O)C1(C)OC1C2OC(=O)C(N)CCC(=O)O (centres undefined) | 4.47% |  | 
5 | COc1c2c(cc3c1-c1c(cc4c(c1OC)OCO4)CC(C)C(C)C3)OCO2 (centres undefined) | -11.8% |  | 
6 | CC1=CC(=O)[C@]2(O[C@@H]3O[C@@H](C)[C@H](O)[C@@H](O)[C@H]3OC(=O)/C=C/c3ccccc3)C=CO[C@@H](O[C@@H]3O[C@H](CO)[C@@H](O)[C@H](O)[C@H]3O)[C@H]12 |  | inactive | 
7 | Cc1ccc(S(=O)(=O)c2ccc([N+](=O)[O-])o2)cc1 |  |  | 5.17 µM (active)
8 | CCOCc1nc2c(N)nc3ccccc3c2n1CC(C)(C)O | -2.04% |  | 
9 | C[C@@H]1O[C@@H](O[C@H]2[C@@H]3C=CO[C@@H](O[C@@H]4O[C@H](CO)[C@@H](O)[C@H](O)[C@H]4O)[C@@H]3[C@@]3(CO)O[C@@H]23)[C@H](OC(=O)/C=C/c2ccc(O)c(O)c2)[C@H](O)[C@H]1O | -3.69% |  | 
10 | C=C1CCCC2(C)CC3(OC)OC(=O)C(C)=C3CC12 (centres undefined) | -10.6% |  | 
11 | CC1CC[C@]2(C(=O)O)CC[C@]3(C(=O)O)C(=CCC4[C@@]5(C)CC[C@H](O[C@@H]6O[C@H](CO)[C@@H](O)[C@H](O)[C@H]6O)C(C)(C)C5CC[C@]43C)C2C1C (some centres undefined) | 2.56% |  | 
12 | CC(C)=CC/C=C(\C)[C@H]1CC[C@]2(C)[C@@H]1[C@H](O)C[C@@H]1[C@@]3(C)CC[C@H](O)C(C)(C)[C@@H]3[C@@H](O[C@@H]3O[C@H](CO)[C@@H](O)[C@H](O)[C@H]3O)C[C@]12C | -21.6% |  | 
13 | CC(C)CCC1(O)C(=O)C(C)(C)C(O[C@@H]2O[C@H](CO)[C@@H](O)[C@H](O)[C@H]2O)C(C)(C)C1O (some centres undefined) | -0.747% |  | 
14 | OC[C@@]1(O)CO[C@@H](OC[C@H]2O[C@@H](Oc3c[nH]c4ccccc34)[C@H](O)[C@@H](O)[C@@H]2O)[C@@H]1O | 1.55% |  | 
15 | c1ccc(N2CCN(CCc3nn[nH]n3)CC2)cc1 | 1.1% |  | 
16 | NC(=O)c1csc(C2OC(CO)C(O)C2O)n1 (centres undefined) | -7.35% |  | 
17 | O=C(Nc1ccc(S(=O)(=O)Nc2ccccc2Cl)c(Cl)c1)c1ccccn1 | -3.89% |  | 
18 | CC(=O)OCC1(O)CCC2C(COC3OC(CO)C(O)C(O)C3OC(=O)/C=C/c3ccc(O)cc3)=COC(OC(=O)CC(C)C)C21 (centres undefined) | 3.4% |  | 
19 | CCOC(=O)C(CCc1ccccc1)NC(C)C(=O)N1C(=O)N(C)CC1C(=O)O (centres undefined) | 1.45% |  | 
20 | O=C(O)/C=C/c1cc2c(cc1O[C@@H]1O[C@H](CO)[C@@H](O)[C@H](O)[C@H]1O)OCO2 | 4.44% |  | 

Row | SMILES | max response | outcome | Potency
21 | Cc1ccc(-c2ccc3ncc4c(c3n2)n(C2CCN(C(=O)[C@H](C)O)CC2)c(=O)n4C)cn1 |  |  | 0.231 µM (active)
22 | C/C1=C\CCC2=C[C@@H](OC2=O)c2c(C)coc2C1 | -21.8% |  | 
23 | COC1CC(O[C@H]2CC[C@@]3(C)C(CCC4C3[C@H](OC(C)=O)[C@@H](OC(=O)/C=C/c3ccccc3)[C@]3(C)C(C(C)=O)CC[C@]43O)C2)OC(C)C1OC1CC(OC)C(OC2CC(OC)C(OC3OC(C)C(OC4OC(CO)C(O)C(O)C4O)C(OC)C3O)C(C)O2)C(C)O1 (some centres undefined) | -9.54% |  | 
24 | COc1ccc(CCO[C@@H]2O[C@H](CO[C@@H]3OC[C@H](O)[C@H](O)[C@H]3O)[C@@H](O)[C@H](O)[C@H]2O)cc1 | -5.95% |  | 
25 | COc1c(C)c(OCC(O)C(C)(C)O)cc2c1COC2=O (centres undefined) | -1.75% |  | 
26 | Cn1c2ccc(F)cc2c2c(C(=O)N3CCCC3)cn(-c3ccccc3)c(=O)c21 | -3.48% |  | 
27 | CC(C)=CCC/C(C)=C/Cc1ccc(O)c(C2OC(=O)c3cc(C(=O)O)cc(O)c32)c1O (centres undefined) | 0.065% |  | 
28 | CC[C@H]1OC(=O)[C@](C)(F)C(=O)[C@H](C)[C@@H](O[C@@H]2O[C@H](C)C[C@H](N(C)C)[C@H]2O)[C@](C)(OC)C[C@@H](C)C(=O)[C@@H](C)[C@H]2N(CCCCn3cc(-c4cccc(N)c4)nn3)C(=O)O[C@]12C | 1.26% |  | 
29 | C=C[C@@]12COC(=O)C(=C)C1[C@@H](O)[C@H](C(=C)C(=O)OC)[C@@H](OC(=O)C(=C)CO)C2 (some centres undefined) | -25.8% |  | 
30 | CCOC(=O)c1cc(C#N)c(N2CCC(C(=O)NS(=O)(=O)Cc3ccccc3)CC2)nc1C | 4.98% |  | 
31 | CC(C)c1cc2c(c(O)c1O)[C@@]13CCCC(C)(C)[C@@H]1[C@H](OC3=O)C2=O | 3.28% |  | 
32 | CCC(C)C(=O)OC1CC(C)C=C2C=CC(C)C(CCC(O)CC(O)CC(=O)O)C21 (centres undefined) | -8.16% |  | 
33 | CC(C(O)/C=C/C(C)(C)O)C1CCC2(C)C3C(=O)C=C4C(CCC(O)C4(C)C)C3(C)CCC12C (centres undefined) | 4.41% |  | 
34 | O=C(NCc1ccccn1)Nc1nnc(-c2ccco2)o1 | 3.06% |  | 
35 | CC1CCC2(C(=O)O)CCC3(C)C(=CCC4C5(C)CCC(O)C(C)(CO)C5CCC43C)C2C1(C)O (centres undefined) | 1.81% |  | 
36 | Cc1cc(Nc2nc(NC(C)c3ncc(F)cn3)ncc2Cl)n[nH]1 (centres undefined) | -5.45% |  | 
37 | O=C(Nc1c(-c2cccs2)nc2ccccn12)c1ccc(Cl)cc1 | -0.375% |  | 
38 | O=C(CCc1ccccc1)N1CCC(O)(Cn2cnc3cc(Cl)ccc3c2=O)CC1 | -4.94% |  | 
39 | CC(=O)O[C@@H]1C[C@@H](OC(C)=O)C(C)(C)/C=C/[C@H](C)[C@H](OC(C)=O)[C@@]2(O)C[C@H](C)[C@H](OC(=O)c3ccccc3)[C@@H]2/C=C/1C | -4.04% |  | 
